What all share (assay): NCI-60 one-dose screen, 48 h (100 = growth as untreated, 0 = no growth, -100 = all killed)
The subject of experiment [1] is HOP-92 NSCLC. Particulars: 10 µM unless noted.
Experiment [2] deals with NCI-H522 lung. Particulars: 10 µM unless noted.
The subject of experiment [3] is RXF 393 renal. Particulars: 10 µM unless noted.
The test system of experiment [4] is M14 melanoma. The settings on record: 10 µM unless noted.
In experiment [5] the test system is U251 CNS. Particulars: 10 µM unless noted.
In experiment [6] the test system is LOX IMVI melanoma. The settings on record: 10 µM unless noted.
Experiment [7] deals with TK-10 renal. Particulars: 10 µM unless noted.
Experiment [8] deals with CAKI-1 renal. The settings on record: 10 µM unless noted.
The subject of experiment [9] is CCRF-CEM leukemia. Particulars: 10 µM unless noted.
The test system of experiment [10] is MOLT-4 leukemia. The settings on record: 10 µM.
The test system of experiment [11] is SR leukemia. The settings on record: 10 µM.
Experiment [12] concerns RPMI-8226 leukemia. The settings on record: 10 µM unless noted.
The subject of experiment [13] is SK-OV-3 ovarian. Particulars: 10 µM unless noted.
Experiment [14] deals with BT-549 breast. Particulars: 10 µM.
The subject of experiment [15] is SW-620 colon. Particulars: 10 µM unless noted.
The test system of experiment [16] is HCT-116 colon. The settings on record: 10 µM unless noted.
Experiment [17] concerns MALME-3M melanoma. The settings on record: 10 µM unless noted.
For experiment [18], the system named is EKVX NSCLC. Particulars: 10 µM unless noted.
For experiment [19], the system named is COLO 205 colon. The settings on record: 10 µM.

We go through ten molecules from PubChem BioAssay (NCI).

About 83,000 compounds went through this panel and 20% of them were active in at least one assay; those are over-represented in the sample as a whole.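 The endpoint reported here, percent growth, reads 100 for growth as untreated, 0 for no net growth and -100 for all cells dead.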 Values without a mark were called inactive. Active and inactive are the calls of the source. How the source made its calls: active means growth percent below 10; inactive means the rest.

On to `COc1cc(N(CCCl)CCCl)ccc1C=Nc1ccccc1C(=O)O`, for which the growth is 97.8% in [1]; 32.8% in experiment [2]; 102% in [3]; 98.2% in experiment [4]; 95.8% in experiment [5]; 101% in experiment [6]. The growth in experiment [7] is 124%; in experiment [8], 98.7%; in [9], 97.5%; in [10], 97.2%; in [11], 84.1%; in experiment [12], 97.2%. Moreover, the growth in [13] was 105%; in experiment [14] it was 106%; in experiment [15], 91.6%; in experiment [16], 108%.
Take `C/C(=C\C(=O)O[C@H]1[C@@H]2[C@H](C)CC[C@H]2[C@]2(C)O[C@@]1(C1CCCCC1)C[C@H]2OC(=O)CO)c1ccccc1`: the growth was 18.3% in [1]; 20.3% in experiment [2]; 64.4% in experiment [17]; -10.1% (active) in experiment [3]; 47.4% in [4]; 24.2% in [5]. The growth in experiment [18] is 48%; in experiment [7], 70.5%; in experiment [8] it was -25% (active); in experiment [9], 7.86% (active); in [12] it was -28.7% (active); in experiment [13] it was 59.7%. The growth was -6.37% (active) in experiment [14], 43.1% in experiment [15] and 7.81% (active) in [16].
Turning to `Nc1ccc(N)c2c1Oc1ccccc1O2`, the growth in experiment [1] is 74.8%; in experiment [19] it was 106%; in [17], 111%; in experiment [4], 101%; in experiment [5] it was 94.3%; in experiment [6] it was 90.3%. The growth in experiment [18] is 92.1%; in experiment [8], 84.3%; in experiment [9], 30.3%; in experiment [10], 81.6%; in [12], 81%; in [13], 94.6%. Besides, the growth in experiment [15] is 102%; in [16], 95.7%.
In the case of `CO[C@@H]1[C@H](OC(=O)NC(=O)CCl)CC[C@]2(CO2)[C@H]1[C@@]1(C)O[C@@H]1CC=C(C)C`, the growth was 10.3% in [2]; 57.4% in [19]; 57.7% in experiment [17]; 68.2% in experiment [3]; 62% in experiment [4]; 5.86% (active) in experiment [5]. The growth in experiment [6] is 22.8%; in [18], 91.7%; in experiment [7] it was 92.6%; in experiment [8], 67.2%; in [9] it was 31.8%; in experiment [10], 63%. Also, the growth in experiment [11] was 21.5%; in [12], 45.4%; in experiment [13], 93.7%; in [15], 49.4%; in [16] it was 43.8%.
As for `Oc1ccc2c3c1O[C@H]1c4[nH]c5ccccc5c4C[C@@]4(O)C(C2)N(CC2CC2)CC[C@]314`, the growth is 82.9% in experiment [1]; 122% in [17]; 98.6% in [4]; 90.2% in experiment [5]; 87.3% in experiment [6]; 95% in experiment [7]. Further, the growth in [8] is 92.3%; in experiment [9] it was 89.7%; in [10], 74.4%; in [11], 79.6%; in experiment [12] it was 93.1%; in experiment [14] it was 97.4%. For the same molecule, the growth in [15] is 99.9%; in experiment [16], 89.8%.
Consider `CC[C@H](C)[C@H](NC(=O)Nc1ccccc1)C(=O)N(C)[C@H](C[C@@H](OC(C)=O)c1nc(C(=O)N[C@@H](Cc2ccccc2)C[C@H](C)C(=O)OC)cs1)C(C)C`, for which the growth in experiment [2] was -44.6% (active); in experiment [19], -51.8% (active); in [17], 41.4%; in experiment [3] it was 0.067% (active); in [4], -7.55% (active); in experiment [5], 7.23% (active). Besides, the growth in experiment [6] is 23.9%; in experiment [9], 9.52% (active); in experiment [10], 15.7%; in experiment [11] it was 11.2%; in [12], 8.45% (active); in [13], 25.4%. The growth in experiment [15] was 17%; in experiment [16], 6.85% (active).
`C=CC(O)CN1CC1CC` (stereo unspecified): the growth in experiment [1] was 93.6%; in experiment [19], 114%; in experiment [17], 110%; in experiment [3], 115%; in experiment [5], 93.8%; in experiment [6] it was 92.6%. Besides, the growth in experiment [9] was 116%; in experiment [10], 96.2%; in experiment [11], 89.9%; in [13], 107%; in experiment [14], 93.5%; in [15], 92%. Besides, the growth in experiment [16] was 104%.
Turning to `O=[N+]([O-])c1cccc([As]=[As]c2cccc([N+](=O)[O-])c2)c1` (stereo unspecified), the growth in [1] was -99.3% (active); in [19], -81.2% (active); in experiment [17] it was -89.1% (active); in [3], -96.1% (active); in experiment [4] it was -94.4% (active); in experiment [6], -55.4% (active). The growth in [10] was -37.4% (active); in experiment [11], -32% (active); in [12] it was -39.3% (active); in [13], -100% (active); in [14], -97.7% (active); in [16], -89.3% (active).
Turning to `Cc1cc(C)nc(C)c1.[Cl][Hg][Cl]`, the growth was 3.42% (active) in experiment [2]; 123% in experiment [19]; 92.8% in experiment [17]; 124% in experiment [3]; 97.3% in experiment [4]; 91.6% in experiment [5]. The growth in experiment [6] was 80.2%; in experiment [7] it was 108%; in experiment [8], 96.4%; in [9], 78.3%; in experiment [10] it was 92%; in experiment [12], 98.9%. Also, the figures for the growth in experiment [13], in experiment [15] and in [16] were 110%, 105% and 108%, respectively.
For `O=C(/C=C/c1ccccc1)N[C@@H](CO)Cc1cnc[nH]1`, the growth in [1] is 100%; in experiment [19], 104%; in experiment [17], 110%; in experiment [3], 118%; in experiment [4] it was 105%; in experiment [5] it was 101%. Further, the growth in experiment [6] is 97.2%; in experiment [7], 93.5%; in experiment [8] it was 100%; in experiment [10], 93.8%; in [11], 93.6%; in [12], 98%. The growth was 113% in experiment [13], 103% in [14], 106% in experiment [15] and 109% in experiment [16].
